Source: PubChem (National Center for Advancing Translational Sciences (NCATS))
DT40 TDP1 CPT: DT40-hTDP1 cell growth loss with CPT; actives 12% (n = 420,000); chicken DT40 Tdp1-/-;hTDP1 cells + 20 nM CPT, ATP luminescence, 48 h; Potency, µM (series often up to 46.2 µM), for inactives: at the highest dose activity change, negative = growth inhibition, usual class: inhibitors; AID 686979; further: potency means the concentration at half of the fitted maximal effect; nearly all actives have a fitted effect of over 55% in size
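Cell growth measured by CellTiter-Glo luminescence after a minimum 48 h, 37 C compound exposure with 20 nM CPT in Tdp1-knockout DT40 cells stably expressing hTDP1, seeded 400/well; qHTS titration format.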
DT40 TDP1 no CPT: qHTS for Inhibitors of human tyrosyl-DNA phosphodiesterase 1 (TDP1): qHTS in cells in absence of CPT. actives 15% (n = 420,000). DT40 Tdp1-/- hTDP1 cells, no CPT, ATP luminescence, 48 h. Potency, µM (top dose mostly 46.2 µM), for the others: top-dose activity change, negative = growth inhibition, actives largely listed as inhibitors. AID 686978, 2013; further: potency means the concentration at half of the fitted maximal effect; nearly all actives have a fitted effect of over 55% in size
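Growth kinetics read by CellTiter-Glo luminescence after ≥48 hr at 37 °C. Cells: DT40 Tdp1-/- stably carrying human TDP1, 400 per well, compound exposure in the absence of CPT (DMSO vehicle).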
ELG1 DNA repair: inhibitors of ELG1-dependent DNA repair in HEK293T cells. HEK293T ELG1-luciferase reporter, luminescence, 16 h; DNA damage induced by 5-fluorouridine. Potency, µM (titrated, usually from 46.1 µM), for the others: top-dose activity change, negative = inhibition, actives largely listed as inhibitors. actives 2.3% (n = 330,000); further: potency means the concentration at half of the fitted maximal effect; nearly all actives have a fitted effect of over 55% in size
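Cells (2,000 per well) received 5-fluorouridine plus test compound or DMSO and were incubated 16 hr at 37 °C, 5% CO2. Luciferase activity was read by luminescence 30 min after ONE-Glo addition; signal suppression marked inhibition of damage-induced ELG1 function.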
RORg inh: ROR gamma (mouse) transcription inhibition | P51450 | Drosophila S2 Gal4-RORgamma UAS-luciferase reporter, 20 h | Potency, µM (series often up to 53.6 µM), for the others: at the top dose activity change, negative = inhibition, actives largely listed as inhibitors | actives 5.4% (n = 310,000) | AID 2551; further: potency means the concentration at half of the fitted maximal effect; nearly all actives have a fitted effect of over 60% in size
Target sequence (P51450 whole entry, looked up, the tested form may be a part): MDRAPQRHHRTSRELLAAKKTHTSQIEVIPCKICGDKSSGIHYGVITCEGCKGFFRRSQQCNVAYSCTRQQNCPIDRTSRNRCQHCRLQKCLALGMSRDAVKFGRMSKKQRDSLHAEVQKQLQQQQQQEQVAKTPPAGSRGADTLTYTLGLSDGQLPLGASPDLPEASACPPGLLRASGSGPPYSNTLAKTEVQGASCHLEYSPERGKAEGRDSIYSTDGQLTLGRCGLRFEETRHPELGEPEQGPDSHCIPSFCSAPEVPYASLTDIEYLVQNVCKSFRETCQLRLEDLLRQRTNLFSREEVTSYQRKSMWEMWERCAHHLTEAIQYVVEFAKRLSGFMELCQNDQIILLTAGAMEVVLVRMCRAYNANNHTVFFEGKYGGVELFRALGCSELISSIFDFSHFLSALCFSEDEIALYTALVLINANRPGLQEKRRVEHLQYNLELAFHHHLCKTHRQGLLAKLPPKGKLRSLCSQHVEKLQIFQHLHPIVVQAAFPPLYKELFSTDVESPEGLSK
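Stable Schneider cell line, Gal4 DNA-binding domain fused to ROR gamma, UAS-luciferase. Cmpd 1 hr RT → CuSO4 700 uM final → 20 hr RT → luciferase reagent 10 min → luminescence.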
IL1B secr inh: blocks inflammasome-driven IL-1 beta release. THP-1 LPS/ATP IL-1B secretion, AlphaLISA, 16 h; stronger effect = lower value. activity change, % at 57.5 µM. actives 4.7% (n = 360,000); in the data active means activity change below about -50%; inconclusive means mostly about -30% to -49%
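THP-1 cells pretreated 1 hr with compounds (up to 57.5 uM final), then stimulated with LPS (250 ng/mL final) plus ATP (1.25 mM final); secreted IL-1B measured by AlphaLISA after 16 hr, decreased signal indicating inhibition.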
Gal4-VP16 FLuc: Gal4-VP16 reporter inhibition counter-screen; Drosophila S2 Gal4-VP16 UAS-luciferase, luminescence, 20 h; Potency, µM (titrated, usually from 53.6 µM), for the others: top-dose activity, negative = inhibition, usual class: inhibitors; actives 3.5% (n = 310,000); AID 2546;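 further: Gal4-VP16 expression switched on by copper sulfate through the metallothionein promoter; potency means the concentration at half of the fitted maximal effect; nearly all actives have a fitted effect of over 50% in size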
Starred values were filed as active, the others as inactive; [ ] = remark or other dose. Most compounds without a hit are left out; they make up all but 21% or so of the library. Unless noted, the call rests on the fitted dose curve; in most records, active means well fitted curve in the direction sought with a large enough effect; inconclusive means small, poorly fitted or top-dose-only effect, or another doubt; inactive means no such curve, though single readings can be large; an effect the other way counts as inactive or inconclusive. On the % scale 0 is the no-effect control and ±100 the full control effect.

Cc1ccc(Cl)cc1NC(=O)N1CCC(CN2CCc3ccccc3C2)CC1 was read as DT40 TDP1 CPT -11% and DT40 TDP1 no CPT -13%.
Screening COc1cc2c(cc1OC)C(C)N(C(=O)[C@@H](NC(=O)c1ccccc1)C(C)C)CC2 (stereo partly drawn) returned DT40 TDP1 CPT inconclusive, DT40 TDP1 no CPT 29µM*, ELG1 DNA repair -19%, RORg inh -20%, IL1B secr inh -52* and Gal4-VP16 FLuc 0%.
For C=CCn1c(=NC(=O)C2COc3ccccc3O2)sc2cccc(OC)c21 (stereo not drawn) the results were DT40 TDP1 CPT inconclusive, DT40 TDP1 no CPT 23µM*, ELG1 DNA repair -21%, RORg inh -38%, IL1B secr inh 0 and Gal4-VP16 FLuc -1%.
COc1cc(/C=C2/CCCC(C(=O)C(F)(F)F)=C2O)ccc1O was read as DT40 TDP1 CPT 11%, DT40 TDP1 no CPT -18%, ELG1 DNA repair 5%, RORg inh inconclusive, IL1B secr inh -24 and Gal4-VP16 FLuc 6%.
For Cc1nc(C)c(C(=O)OCC(=O)N(C)c2ccccc2)s1 the results were DT40 TDP1 CPT 1%, DT40 TDP1 no CPT -11%, ELG1 DNA repair 10% and IL1B secr inh -5.
Screening O=C(CNC(c1ccccc1)c1ccccc1)Nc1ccccc1F returned DT40 TDP1 CPT inconclusive, DT40 TDP1 no CPT inconclusive, ELG1 DNA repair -11%, RORg inh -15%, IL1B secr inh -3 and Gal4-VP16 FLuc -2%.
`Cc1ccc(C(=O)N2CCCC(C(=O)c3ccc(Oc4ccccc4)cc3)C2)cn1` (stereo not drawn) gave DT40 TDP1 CPT 21µM*, DT40 TDP1 no CPT 16µM*, ELG1 DNA repair inconclusive, RORg inh 21%, IL1B secr inh -80* and Gal4-VP16 FLuc inconclusive.
Screening COc1cc(/C=C/C(=O)OCC(=O)NC(=O)C2COc3ccccc3O2)ccc1OC(F)F (stereo not drawn) returned DT40 TDP1 CPT -4%, DT40 TDP1 no CPT 14%, ELG1 DNA repair 9% and IL1B secr inh 2.
O=C(COC(=O)Cc1ccc(-c2ccccc2)cc1)NCc1ccc(F)cc1 was read as DT40 TDP1 CPT 6.5µM*, DT40 TDP1 no CPT inconclusive, ELG1 DNA repair -2%, RORg inh 26%, IL1B secr inh -1 and Gal4-VP16 FLuc 7%.
Screening CCOC(=O)c1sc(Nc2cccc(Cl)c2)nc1C returned DT40 TDP1 CPT -13%, DT40 TDP1 no CPT inconclusive, ELG1 DNA repair inconclusive, RORg inh 0%, IL1B secr inh -87* and Gal4-VP16 FLuc -12%.
For CC1CCc2sc(NC(=S)NC(=O)c3ccccc3)c(C#N)c2C1 (stereo not drawn) the results were DT40 TDP1 CPT -6%, DT40 TDP1 no CPT inconclusive, ELG1 DNA repair inconclusive, RORg inh 14µM*, IL1B secr inh 6 and Gal4-VP16 FLuc inconclusive.
For Nn1c(SCC(=O)Nc2nc3ccccc3s2)nncc1=O the results were DT40 TDP1 CPT -7%, DT40 TDP1 no CPT -2%, ELG1 DNA repair inconclusive, RORg inh 32µM*, IL1B secr inh 11 and Gal4-VP16 FLuc -2%.
For CCCCCCn1cc(C(=O)O)c(=O)c2cc(F)c(N3CCN(C)CC3)cc21 the results were DT40 TDP1 CPT 16µM*, DT40 TDP1 no CPT 18µM*, ELG1 DNA repair -5%, RORg inh 17%, IL1B secr inh 11 and Gal4-VP16 FLuc -13%.
C/C(CC(C)(C)C1CCCCC1)=N\NC(N)=S was read as DT40 TDP1 CPT 4.1µM*, DT40 TDP1 no CPT 3.3µM*, ELG1 DNA repair inconclusive, RORg inh 0.89µM*, IL1B secr inh -102* and Gal4-VP16 FLuc 2.8µM*.
Screening O=S(=O)(Cc1ccccc1)N(O)c1ccccc1 returned DT40 TDP1 CPT 21µM*, DT40 TDP1 no CPT 23µM*, ELG1 DNA repair 11%, RORg inh 16%, IL1B secr inh -63* and Gal4-VP16 FLuc -14%.
`Cc1c([N+](=O)[O-])c2ccc(O)cc2n1-c1ccccc1` gave DT40 TDP1 CPT inconclusive, DT40 TDP1 no CPT inconclusive, ELG1 DNA repair 4.6µM*, RORg inh 0%, IL1B secr inh 0 and Gal4-VP16 FLuc -9%.
For COc1ccc(-c2c[n+](CC(=O)c3ccccc3)c3n2CCCCC3)cc1 the results were DT40 TDP1 CPT 7.3µM*, DT40 TDP1 no CPT 4.1µM*, ELG1 DNA repair 15µM*, RORg inh 6%, IL1B secr inh inconclusive and Gal4-VP16 FLuc -10%.
For O=C(c1ccc2c(=O)n(-c3ccccc3)c(=S)[nH]c2c1)N1CCCCC1 the results were DT40 TDP1 CPT 6.5µM*, DT40 TDP1 no CPT 6.5µM*, ELG1 DNA repair 3.3µM*, RORg inh 8.9µM*, IL1B secr inh 11 and Gal4-VP16 FLuc 3.2µM*.
`COc1cc(/C=C/c2nc3ccccc3s2)cc(OC)c1O` gave DT40 TDP1 CPT -1%, DT40 TDP1 no CPT -18%, ELG1 DNA repair inconclusive, RORg inh -2%, IL1B secr inh -11 and Gal4-VP16 FLuc -9%.
Screening COc1cc(-c2noc(C)c2/C=C/c2ccc(OC(C)=O)cc2)cc(OC)c1OC returned DT40 TDP1 CPT 0.73µM*, DT40 TDP1 no CPT 0.82µM*, ELG1 DNA repair -9%, RORg inh -21%, IL1B secr inh 67 and Gal4-VP16 FLuc 2%.
Screening CCc1ccc(-c2nc(SCC(=O)NC3CC3)n[nH]2)cc1 returned DT40 TDP1 CPT 14%, DT40 TDP1 no CPT -10%, ELG1 DNA repair inconclusive and IL1B secr inh 49.
Cc1ccc(Cn2c(SCC(=O)Nc3cccc(C)n3)nc3c2c(=O)n(C)c(=O)n3C)cc1 was read as ELG1 DNA repair 1%, RORg inh -8% and Gal4-VP16 FLuc 4%.
Screening O=S(=O)(c1ccccc1)N1CCN(c2ncnc3scc(-c4ccccc4)c23)CC1 returned DT40 TDP1 CPT 16µM*, DT40 TDP1 no CPT inconclusive, ELG1 DNA repair -23%, RORg inh 20%, IL1B secr inh -4 and Gal4-VP16 FLuc -10%.
`COc1cccc(C(=O)NCC2Cc3cccc(-c4nc(C)cnc4C)c3O2)c1OC` (stereo not drawn) gave DT40 TDP1 CPT 17%[9.04 µM] and DT40 TDP1 no CPT inconclusive.
Screening O=c1[nH]c2cc3c(cc2cc1C(c1nnnn1CC1CCCO1)N1CCCCCC1)OCO3 (stereo not drawn) returned ELG1 DNA repair -2%, RORg inh inconclusive and Gal4-VP16 FLuc -8%.
Cc1ccc(C)c(OC(C)C(=O)Nc2nccs2)c1 (stereo not drawn) was read as DT40 TDP1 CPT -10%, DT40 TDP1 no CPT -8%, ELG1 DNA repair -3%, RORg inh inconclusive, IL1B secr inh 60 and Gal4-VP16 FLuc inconclusive.
Screening CCCCN(CCCC)CC(O)c1cc(Cl)cc2c1-c1ccc(Cl)cc1C2=Cc1ccc(Cl)cc1 (stereo not drawn) returned DT40 TDP1 CPT 8.9µM* and DT40 TDP1 no CPT inconclusive.
O=C(NC(=S)Nc1ccccc1N1CCCC1)c1ccc([N+](=O)[O-])cc1 was read as DT40 TDP1 CPT 26µM*, DT40 TDP1 no CPT 18µM*, ELG1 DNA repair -27%, RORg inh 0.05µM*, IL1B secr inh -21 and Gal4-VP16 FLuc 0.11µM*.
`C[C@@H]1CN([C@@H](C)CO)C(=O)CCCn2nncc2CO[C@@H]1CN(C)S(=O)(=O)c1cccc(F)c1` gave DT40 TDP1 CPT -9%, DT40 TDP1 no CPT -24% and IL1B secr inh 7.
